In PMC7862700, “An all-to-all approach to the identification of sequence-specific readers for epigenetic DNA modifications on cytosine”:

Tests used:
Test in all cases: DAPPL (digital affinity profiling via proximity ligation, sequencing); 10 mM Tris-HCl pH 7.5, 50 mM NaCl, 1 mM DTT, 4% glycerol, room temperature, 30 min; GST-TFs on glutathione beads, 16-mer random dsDNA library, 0.1% formaldehyde crosslink after washing; high values mean tight binding
Conditions in all cases: protein: recombinant; tags: N-terminal GST; dsDNA, one strand shown
[1] = molecular target: T1, ELK1 (Homo sapiens, UniProt P19419 1-428)
T1 sequence: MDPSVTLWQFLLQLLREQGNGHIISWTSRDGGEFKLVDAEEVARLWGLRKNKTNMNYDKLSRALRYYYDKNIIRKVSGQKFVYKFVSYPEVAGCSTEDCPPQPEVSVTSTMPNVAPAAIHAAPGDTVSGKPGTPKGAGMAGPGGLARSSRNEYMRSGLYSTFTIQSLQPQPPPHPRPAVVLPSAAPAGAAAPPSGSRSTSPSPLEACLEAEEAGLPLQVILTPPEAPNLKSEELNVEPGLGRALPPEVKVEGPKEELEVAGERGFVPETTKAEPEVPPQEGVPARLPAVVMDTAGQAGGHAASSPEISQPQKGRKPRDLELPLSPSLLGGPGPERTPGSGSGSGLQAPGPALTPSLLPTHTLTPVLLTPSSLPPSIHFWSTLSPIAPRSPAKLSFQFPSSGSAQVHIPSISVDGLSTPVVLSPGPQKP
Outline: (§1)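 Binding signal is each hexamer's read frequency for a factor divided by its frequency in the tag-only sample. The factors were GST-fused human transcription factors from yeast, captured on glutathione beads, DNA-barcoded and pooled with that sample. Pools were incubated with 200 nmole of a random double-stranded 16-mer DNA library in Tris/NaCl/DTT/glycerol buffer at room temperature for 30 min, then washed, crosslinked with 0.1% formaldehyde, proximity-ligated with BsaI/T4 ligase (1 h, 37 °C), PCR-amplified and sequenced on an Illumina NextSeq500.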

[2] = molecular target: T2, GABPA (Homo sapiens, UniProt Q06546 1-454)
T2 sequence: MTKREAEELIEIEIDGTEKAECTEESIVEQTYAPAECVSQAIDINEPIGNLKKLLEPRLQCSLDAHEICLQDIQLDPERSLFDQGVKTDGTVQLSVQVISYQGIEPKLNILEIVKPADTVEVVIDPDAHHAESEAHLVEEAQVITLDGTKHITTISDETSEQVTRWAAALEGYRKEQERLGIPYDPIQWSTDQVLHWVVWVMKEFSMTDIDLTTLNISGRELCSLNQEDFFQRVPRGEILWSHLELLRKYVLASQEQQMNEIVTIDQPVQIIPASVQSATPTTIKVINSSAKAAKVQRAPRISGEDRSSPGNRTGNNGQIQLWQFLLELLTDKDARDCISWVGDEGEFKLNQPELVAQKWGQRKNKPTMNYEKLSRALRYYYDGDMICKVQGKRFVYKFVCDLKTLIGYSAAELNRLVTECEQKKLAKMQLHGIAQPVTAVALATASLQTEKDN
Outline: as §1

[3] = molecular target: T3, ERG (Homo sapiens, UniProt P11308 1-479)
T3 sequence: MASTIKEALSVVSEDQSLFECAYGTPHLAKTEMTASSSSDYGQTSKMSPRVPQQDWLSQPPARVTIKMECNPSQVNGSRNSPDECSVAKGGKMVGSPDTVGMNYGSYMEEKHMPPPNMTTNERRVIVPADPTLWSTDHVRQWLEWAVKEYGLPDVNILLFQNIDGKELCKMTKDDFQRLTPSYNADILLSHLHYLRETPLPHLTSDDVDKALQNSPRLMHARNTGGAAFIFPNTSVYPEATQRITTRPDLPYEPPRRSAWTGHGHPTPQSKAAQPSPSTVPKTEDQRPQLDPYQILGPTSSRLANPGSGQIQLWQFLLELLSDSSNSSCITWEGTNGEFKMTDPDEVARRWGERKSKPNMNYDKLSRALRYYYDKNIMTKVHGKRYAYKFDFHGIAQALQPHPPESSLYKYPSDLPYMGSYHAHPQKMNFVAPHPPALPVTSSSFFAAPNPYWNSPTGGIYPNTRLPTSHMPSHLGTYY
Outline: as §1

[4] = molecular target: ELF1 (Homo sapiens, UniProt P32519 1-619)
Chain of ELF1 (P32519 whole entry): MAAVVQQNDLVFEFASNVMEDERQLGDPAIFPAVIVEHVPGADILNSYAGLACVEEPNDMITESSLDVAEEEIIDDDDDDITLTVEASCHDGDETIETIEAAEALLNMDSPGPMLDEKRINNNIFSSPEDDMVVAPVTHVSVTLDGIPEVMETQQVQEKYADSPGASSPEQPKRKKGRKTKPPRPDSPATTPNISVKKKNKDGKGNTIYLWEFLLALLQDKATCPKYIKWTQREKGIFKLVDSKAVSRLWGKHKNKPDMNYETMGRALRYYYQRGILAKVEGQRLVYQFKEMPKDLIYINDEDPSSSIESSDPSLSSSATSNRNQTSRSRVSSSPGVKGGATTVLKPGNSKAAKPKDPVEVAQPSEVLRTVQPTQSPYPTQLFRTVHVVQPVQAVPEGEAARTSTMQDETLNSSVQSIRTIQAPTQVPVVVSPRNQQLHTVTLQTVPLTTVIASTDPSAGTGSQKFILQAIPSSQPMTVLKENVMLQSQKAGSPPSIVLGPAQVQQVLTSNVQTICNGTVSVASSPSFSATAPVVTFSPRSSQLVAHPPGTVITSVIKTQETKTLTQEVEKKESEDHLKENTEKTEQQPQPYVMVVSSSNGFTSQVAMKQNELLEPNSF
Outline: as §1

[5] = molecular target: T4, EHF (Homo sapiens, UniProt Q9NZC4 1-300)
T4 sequence: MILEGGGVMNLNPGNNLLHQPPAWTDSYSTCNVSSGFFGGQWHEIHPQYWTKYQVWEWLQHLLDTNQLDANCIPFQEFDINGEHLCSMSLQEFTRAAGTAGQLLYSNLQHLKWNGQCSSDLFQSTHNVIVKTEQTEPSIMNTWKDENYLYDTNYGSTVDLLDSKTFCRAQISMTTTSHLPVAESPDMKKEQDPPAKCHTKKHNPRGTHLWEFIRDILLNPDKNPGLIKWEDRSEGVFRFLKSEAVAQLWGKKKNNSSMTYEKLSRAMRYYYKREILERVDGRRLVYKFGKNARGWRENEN
Outline: as §1

[6] = molecular target: SPIB (Homo sapiens, UniProt Q01892 1-262)
Chain of SPIB (Q01892 whole entry): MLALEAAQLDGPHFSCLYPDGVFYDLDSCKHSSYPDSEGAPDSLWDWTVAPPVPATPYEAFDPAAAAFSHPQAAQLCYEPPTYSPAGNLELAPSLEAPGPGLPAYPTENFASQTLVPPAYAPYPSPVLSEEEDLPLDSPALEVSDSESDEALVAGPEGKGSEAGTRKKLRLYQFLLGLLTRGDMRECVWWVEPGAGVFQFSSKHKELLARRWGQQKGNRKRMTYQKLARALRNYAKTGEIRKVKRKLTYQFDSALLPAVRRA
Outline: as §1

[7] = molecular target: T5, FEV (Homo sapiens, UniProt Q99581 1-238)
T5 sequence: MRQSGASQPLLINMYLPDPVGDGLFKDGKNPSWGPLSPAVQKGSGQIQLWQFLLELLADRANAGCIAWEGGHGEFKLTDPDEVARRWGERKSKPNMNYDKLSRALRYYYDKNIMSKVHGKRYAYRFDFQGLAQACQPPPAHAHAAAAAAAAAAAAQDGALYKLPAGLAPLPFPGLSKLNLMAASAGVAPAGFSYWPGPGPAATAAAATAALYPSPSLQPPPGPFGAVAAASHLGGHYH
Outline: as §1

[8] = molecular target: ETV5 (Homo sapiens, UniProt P41161 1-510)
Chain of ETV5 (P41161 whole entry): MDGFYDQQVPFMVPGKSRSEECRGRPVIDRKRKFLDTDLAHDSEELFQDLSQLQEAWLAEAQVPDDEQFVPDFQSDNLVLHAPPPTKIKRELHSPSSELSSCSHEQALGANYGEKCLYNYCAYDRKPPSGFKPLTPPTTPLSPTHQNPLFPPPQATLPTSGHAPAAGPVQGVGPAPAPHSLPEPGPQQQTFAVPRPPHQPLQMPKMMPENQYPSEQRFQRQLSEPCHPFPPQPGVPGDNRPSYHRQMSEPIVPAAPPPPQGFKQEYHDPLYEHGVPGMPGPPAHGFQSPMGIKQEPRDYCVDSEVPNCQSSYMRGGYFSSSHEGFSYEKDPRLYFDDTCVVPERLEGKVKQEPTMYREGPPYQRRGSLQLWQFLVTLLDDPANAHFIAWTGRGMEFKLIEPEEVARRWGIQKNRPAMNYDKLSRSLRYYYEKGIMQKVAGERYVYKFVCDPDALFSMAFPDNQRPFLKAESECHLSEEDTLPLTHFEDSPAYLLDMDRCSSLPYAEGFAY
Outline: as §1

[9] = molecular target: ELF4 (Homo sapiens, UniProt Q99607 1-663)
Chain of ELF4 (Q99607 whole entry): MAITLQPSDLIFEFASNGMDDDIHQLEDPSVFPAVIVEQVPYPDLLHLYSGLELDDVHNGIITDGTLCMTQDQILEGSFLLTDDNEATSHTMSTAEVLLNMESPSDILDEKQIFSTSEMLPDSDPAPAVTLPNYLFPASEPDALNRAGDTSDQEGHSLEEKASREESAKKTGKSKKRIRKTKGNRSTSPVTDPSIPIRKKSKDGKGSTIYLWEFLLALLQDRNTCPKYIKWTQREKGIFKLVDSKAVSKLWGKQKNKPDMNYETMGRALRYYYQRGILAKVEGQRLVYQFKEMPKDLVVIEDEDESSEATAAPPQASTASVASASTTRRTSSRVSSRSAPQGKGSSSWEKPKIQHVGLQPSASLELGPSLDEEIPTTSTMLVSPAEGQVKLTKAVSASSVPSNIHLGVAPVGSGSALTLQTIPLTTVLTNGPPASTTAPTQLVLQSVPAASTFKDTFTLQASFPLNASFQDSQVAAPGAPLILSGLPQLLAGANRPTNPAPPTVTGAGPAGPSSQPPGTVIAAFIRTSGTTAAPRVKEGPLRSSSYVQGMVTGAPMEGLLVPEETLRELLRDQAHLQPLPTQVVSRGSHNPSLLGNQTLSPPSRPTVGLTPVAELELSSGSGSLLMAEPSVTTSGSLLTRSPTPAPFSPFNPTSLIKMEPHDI
Outline: as §1

[10] = molecular target: T6, ELK4 (Homo sapiens, UniProt P28324-2 1-405)
T6 sequence: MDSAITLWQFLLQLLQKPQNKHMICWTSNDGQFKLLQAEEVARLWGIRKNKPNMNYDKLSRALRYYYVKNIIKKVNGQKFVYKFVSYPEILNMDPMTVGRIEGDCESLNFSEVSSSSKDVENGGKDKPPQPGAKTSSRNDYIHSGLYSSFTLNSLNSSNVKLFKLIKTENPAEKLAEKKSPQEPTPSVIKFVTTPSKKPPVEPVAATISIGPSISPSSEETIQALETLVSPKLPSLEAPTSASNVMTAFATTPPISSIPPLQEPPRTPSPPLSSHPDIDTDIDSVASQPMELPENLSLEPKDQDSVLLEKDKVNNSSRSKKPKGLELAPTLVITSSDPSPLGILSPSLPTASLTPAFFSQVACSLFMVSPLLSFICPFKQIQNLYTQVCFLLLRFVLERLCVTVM
Outline: as §1

Sequence: GGTAAA
- binding signal [1]: 1.1 fold enrichment (6-mer frequency, TF over GST control)
- binding signal [2]: 1.07 fold enrichment (6-mer frequency, TF over GST control)
- binding signal [3]: 1.04 fold enrichment (6-mer frequency, TF over GST control)
- binding signal [4]: 1.08 fold enrichment (6-mer frequency, TF over GST control)
- binding signal [5]: 1.05 fold enrichment (6-mer frequency, TF over GST control)
- binding signal [6]: 1.08 fold enrichment (6-mer frequency, TF over GST control)
- binding signal [7]: 1.02 fold enrichment (6-mer frequency, TF over GST control)
- binding signal [8]: 1.06 fold enrichment (6-mer frequency, TF over GST control)
- binding signal [9]: 1.04 fold enrichment (6-mer frequency, TF over GST control)
- binding signal [10]: 1.11 fold enrichment (6-mer frequency, TF over GST control)
